Assay results: PubChem BioAssay (NCI)
Compounds without any hit were thinned out: in the full panel of roughly 83,000, 20% have a hit.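 Compound tested at a single concentration for 48 hours in 96-well plates; a percent growth value below 10 was scored as active.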 Calls of active or inactive are those of the source.

What was measured:
Experiment in all cases: NCI-60 one-dose screen, 48 h (100 = growth as untreated, 0 = no growth, -100 = all killed)
Conditions in all cases: 10 µM unless noted
HCT-15 colon = test system: HCT-15 colon
HT29 colon = test system: HT29 colon
SNB-75 CNS = test system: SNB-75 CNS
SNB-19 CNS = test system: SNB-19 CNS
UACC-62 melanoma = test system: UACC-62 melanoma
LOX IMVI melanoma = test system: LOX IMVI melanoma
SK-MEL-28 melanoma = test system: SK-MEL-28 melanoma
PC-3 prostate = test system: PC-3 prostate
SK-MEL-5 melanoma = test system: SK-MEL-5 melanoma

Measured: growth

COc1cc(-c2nn(-c3ccc(Br)cc3)cc2C(=O)O)ccc1O
inactive: HCT-15 colon 103% | HT29 colon 101% | SNB-75 CNS 92.2% | SNB-19 CNS 103% | UACC-62 melanoma 109% | LOX IMVI melanoma 102% | SK-MEL-28 melanoma 119%

COc1ccc2cc(-c3nn(-c4ccc(C(=O)O)cc4)cc3CO)ccc2c1
inactive: HCT-15 colon 98.1% | HT29 colon 98.7% | SNB-75 CNS 80.9% | SNB-19 CNS 103% | PC-3 prostate 98.7% | UACC-62 melanoma 103% | LOX IMVI melanoma 101% | SK-MEL-28 melanoma 112%

Cn1c(NCCc2ccc(O)c(O)c2)nc2c1c(=O)n(Cc1ccc(Cl)c(Cl)c1)c(=O)n2C
inactive: HCT-15 colon 45.7% | HT29 colon 94.4% | SNB-75 CNS 56.1% | SNB-19 CNS 84.3% | UACC-62 melanoma 73.9% | LOX IMVI melanoma 86.5% | SK-MEL-28 melanoma 77.3%

COc1cc2c(cc1O)CC[C@@H]1[C@@H]2CC[C@]2(C)[C@@H](NCCN(C)C)CC[C@@H]12
active: HCT-15 colon -83.1% | HT29 colon -91.9% | SNB-75 CNS -96.6% | SNB-19 CNS -79.6% | PC-3 prostate -91.2% | LOX IMVI melanoma -84.2%

COc1ccc(CN2c3ccccc3Oc3ccccc32)cc1O
inactive: HCT-15 colon 28.1% | HT29 colon 72.7% | SNB-75 CNS 27.4% | SNB-19 CNS 34.9% | PC-3 prostate 31.4% | LOX IMVI melanoma 39.5%

COc1ccc(S(=O)(=O)N2CC3(COC3)C2)cc1NC(=O)c1[nH]c(C)c2c1CCCCC2=O
inactive: HCT-15 colon 70.1% | HT29 colon 19.2% | SNB-75 CNS 19.4% | SNB-19 CNS 54.9% | SK-MEL-5 melanoma 46.5% | UACC-62 melanoma 23.4% | LOX IMVI melanoma 17.3% | SK-MEL-28 melanoma 73.7%

O=C(/C=C/c1ccccc1)c1ccc(O)c(CN2CCN(c3cc4c(cc3F)c(=O)c(C(=O)O)cn4C3CC3)CC2)c1
active: HT29 colon 5.56% | SNB-75 CNS -2.4% | SK-MEL-5 melanoma -42.1% | LOX IMVI melanoma 6.26%
inactive: HCT-15 colon 16.9% | SNB-19 CNS 29.8% | UACC-62 melanoma 21.3% | SK-MEL-28 melanoma 46.5%

O=C1Nc2c(ccc(Cl)c2Cl)/C1=C\c1cc(C(F)(F)F)cc(C(F)(F)F)c1
inactive: SNB-75 CNS 13.7% | SNB-19 CNS 21.7%
active: HCT-15 colon -80.8% | HT29 colon -26.5% | PC-3 prostate 0.08% | UACC-62 melanoma -3.92% | LOX IMVI melanoma -90.1% | SK-MEL-28 melanoma -21%

COc1cccc(-c2nc3sccn3c2-c2ccnc(NCCCNS(=O)(=O)c3c(Cl)cccc3Cl)c2)c1
inactive: HCT-15 colon 37.7% | HT29 colon 48.4% | SNB-75 CNS 73% | SNB-19 CNS 78.7% | PC-3 prostate 35.1% | UACC-62 melanoma 25.7% | LOX IMVI melanoma 54.1% | SK-MEL-28 melanoma 90.1%

CCNC(=O)Oc1ccc(/C(=C(\C)c2ccc(Cl)cc2)c2ccc(OCCN(CC)CC)cc2)cc1
active: HCT-15 colon 1.8% | HT29 colon -23.2% | UACC-62 melanoma -68.3% | LOX IMVI melanoma -59% | SK-MEL-28 melanoma -62.3%
inactive: SNB-75 CNS 45.2% | SNB-19 CNS 59.2%

COc1ccc(-c2nc3ccc(-c4nc5ccc(N6CCN(c7ccc(F)cc7)CC6)cc5[nH]4)cc3[nH]2)cc1OC
inactive: HCT-15 colon 44.7% | HT29 colon 44.3% | SNB-75 CNS 64.3% | SNB-19 CNS 117% | PC-3 prostate 62.7% | UACC-62 melanoma 60.6% | LOX IMVI melanoma 37.1% | SK-MEL-28 melanoma 90.6%

CSc1ccc(-c2ccccc(=O)c2O)cc1
inactive: HCT-15 colon 26.9% | HT29 colon 25.7% | SNB-75 CNS 34.6% | SNB-19 CNS 17.5% | PC-3 prostate 30.9% | SK-MEL-28 melanoma 26.9%
active: UACC-62 melanoma -23% | LOX IMVI melanoma 9.8%

Cc1ccc(OC(=O)c2ccc(Cl)cc2)cc1
inactive: HCT-15 colon 102% | HT29 colon 89.2% | SNB-75 CNS 77.1% | SNB-19 CNS 103% | SK-MEL-5 melanoma 103% | UACC-62 melanoma 94.7% | LOX IMVI melanoma 99.3% | SK-MEL-28 melanoma 106%

C=CC(=O)Nc1cccc(-c2nc(SC)nc(NCc3ccccc3)c2C#N)c1
inactive: HCT-15 colon 58.4% | HT29 colon 62.2% | SNB-75 CNS 19.6% | SNB-19 CNS 54.8% | SK-MEL-5 melanoma 74% | UACC-62 melanoma 61% | LOX IMVI melanoma 65.8% | SK-MEL-28 melanoma 82.4%

COc1ccc(-c2nc(SCC(=O)Nc3ccc(C(=O)/C=C/c4ccc(Cl)cc4)cc3)[nH]c(=O)c2C#N)cc1
inactive: HCT-15 colon 97.9% | HT29 colon 103% | SNB-75 CNS 85.2% | SNB-19 CNS 39.4% | PC-3 prostate 93.6%
active: LOX IMVI melanoma -79.4%

COc1cc(-c2nn(-c3ccc(C(=O)O)cc3)cc2C(=O)O)ccc1O
inactive: HCT-15 colon 48.6% | HT29 colon 110% | SNB-75 CNS 36.6% | SNB-19 CNS 58.4% | UACC-62 melanoma 90% | LOX IMVI melanoma 44.4% | SK-MEL-28 melanoma 63.5%

COC[C@H](C)n1c(C2CCOCC2)nc2cnc3cc(-c4c(C)noc4C)c(OC)cc3c21
inactive: HCT-15 colon 34.6% | HT29 colon 23.4% | SNB-75 CNS 31.2% | SNB-19 CNS 64.8% | PC-3 prostate 44.8% | UACC-62 melanoma 31.7% | LOX IMVI melanoma 27% | SK-MEL-28 melanoma 59%

CN(C)S(=O)(=O)c1ccc(S(=O)(=O)Nc2cccc(Cl)c2N2CCCCC2)cc1
inactive: HCT-15 colon 79.9% | HT29 colon 91.8% | SNB-75 CNS 64.2% | SNB-19 CNS 84.9% | SK-MEL-5 melanoma 80.7% | UACC-62 melanoma 57.8% | LOX IMVI melanoma 67.4% | SK-MEL-28 melanoma 59.9%

CCOC(=O)c1sc2nc(-c3cccc(OC)c3)nc(N3CCOCC3)c2c1C
inactive: HCT-15 colon 96.4% | HT29 colon 89.9% | SNB-75 CNS 95.3% | SNB-19 CNS 89.1% | SK-MEL-5 melanoma 85.5% | UACC-62 melanoma 75.6% | LOX IMVI melanoma 94% | SK-MEL-28 melanoma 101%

O=C(N/N=C/c1ccccc1O)c1ccccc1Nc1ccnc(C(F)(F)F)c1
inactive: HCT-15 colon 24.6% | HT29 colon 41.3% | SNB-75 CNS 20.7% | SNB-19 CNS 21.8% | SK-MEL-28 melanoma 28.3%
active: SK-MEL-5 melanoma -64.5% | UACC-62 melanoma -19.1% | LOX IMVI melanoma 7.93%

COc1ccc(-c2nc3cc(C(=O)Nc4cc(OC)c(OC)c(OC)c4)ccc3n2C2CCCCC2)cc1
inactive: HCT-15 colon 80.2% | HT29 colon 102% | SNB-75 CNS 82% | SNB-19 CNS 98.1% | SK-MEL-5 melanoma 77.8% | UACC-62 melanoma 80.2% | LOX IMVI melanoma 95.5% | SK-MEL-28 melanoma 97%

C=C(C)[C@@H]1CC[C@]2(C(=O)OC)CC[C@]3(C)[C@H](CC[C@@H]4[C@@]5(C)C/C(=C/c6cccc(I)c6)C(=O)C(C)(C)[C@@H]5CC[C@]43C)[C@@H]12
inactive: HCT-15 colon 99.3% | HT29 colon 107% | SNB-75 CNS 89.2% | SNB-19 CNS 94% | SK-MEL-5 melanoma 99% | UACC-62 melanoma 96.5% | LOX IMVI melanoma 91.9% | SK-MEL-28 melanoma 104%

COc1ccc2nc(NC(=O)CSc3nnc4n3S(=O)(=O)c3ccccc3N4c3ccccc3)sc2c1
inactive: HCT-15 colon 93.7% | HT29 colon 102% | SNB-75 CNS 77.5% | SNB-19 CNS 97.2% | SK-MEL-5 melanoma 99.1% | UACC-62 melanoma 82.6% | LOX IMVI melanoma 85.5% | SK-MEL-28 melanoma 109%

C=CC(=O)Nc1cccc(-c2nc(SC)nc(NCCN3CCOCC3)c2C#N)c1
inactive: HCT-15 colon 90.1% | HT29 colon 89.4% | SNB-75 CNS 44.8% | SNB-19 CNS 88.5% | SK-MEL-5 melanoma 94.9% | UACC-62 melanoma 86.7% | LOX IMVI melanoma 85.5% | SK-MEL-28 melanoma 114%

CC(C)(O)c1cn(CCCCN2C(=O)C(=O)c3ccccc32)nn1
inactive: HCT-15 colon 101% | HT29 colon 107% | SNB-75 CNS 68% | SNB-19 CNS 95.9% | SK-MEL-5 melanoma 99.7% | UACC-62 melanoma 98.1% | LOX IMVI melanoma 91.6% | SK-MEL-28 melanoma 113%

CCCn1c(=O)[nH]c(N)c([C@H]2c3ccccc3Oc3[nH]c(=O)n(CCC)c(=O)c32)c1=O
inactive: HCT-15 colon 48.9% | HT29 colon 85.3% | SNB-75 CNS 82.9% | SNB-19 CNS 97.8% | PC-3 prostate 107% | UACC-62 melanoma 80.6% | LOX IMVI melanoma 64.8% | SK-MEL-28 melanoma 73%

COc1ccc(/C=C(\C#N)C(=O)Nc2cccc(Nc3nc(SC)nc(-c4cccc([N+](=O)[O-])c4)c3C#N)c2)cc1OC
inactive: HCT-15 colon 95.3% | HT29 colon 113% | SNB-75 CNS 92% | SNB-19 CNS 104% | SK-MEL-5 melanoma 94.8% | UACC-62 melanoma 97% | LOX IMVI melanoma 97.6% | SK-MEL-28 melanoma 105%

O=C1/C(=C/C(Cl)=C/c2ccccc2)SC(=S)N1CCc1ccc(O)cc1
inactive: SNB-75 CNS 17.3%
active: HCT-15 colon 2.94% | HT29 colon 1.54% | SNB-19 CNS 6.88% | SK-MEL-5 melanoma -47.6% | UACC-62 melanoma -24.7% | LOX IMVI melanoma -79.2% | SK-MEL-28 melanoma -26%

N#Cc1nnn(-c2ccc(S(N)(=O)=O)cc2)c1NCC(=O)c1ccccc1
inactive: HCT-15 colon 98.3% | HT29 colon 95.5% | SNB-75 CNS 80% | SNB-19 CNS 92.2% | PC-3 prostate 84.1% | UACC-62 melanoma 96% | LOX IMVI melanoma 94.1% | SK-MEL-28 melanoma 111%

COc1cccc(-c2nc3sccn3c2-c2ccnc(NCCNS(=O)(=O)c3ccccc3)c2)c1
inactive: HCT-15 colon 11.8% | HT29 colon 23.6% | SNB-75 CNS 15.2% | SNB-19 CNS 51.6% | LOX IMVI melanoma 24% | SK-MEL-28 melanoma 50%
active: SK-MEL-5 melanoma -39.3% | UACC-62 melanoma -31.3%

CCC([N+](=O)[O-])S(=O)(=O)c1ccc(C)cc1 (stereo unspecified)
inactive: HCT-15 colon 105% | HT29 colon 101% | SNB-75 CNS 85.1% | SNB-19 CNS 94.4% | PC-3 prostate 101% | UACC-62 melanoma 101% | LOX IMVI melanoma 98.2% | SK-MEL-28 melanoma 112%

CC1=C[C@H]2c3c(c(O)c(O)c4oc5ccccc5c(=O)c34)[C@H](c3cc(O)c(O)c4oc5ccccc5c(=O)c34)[C@H]2C(C)(C)C1
active: SNB-75 CNS -29.7% | PC-3 prostate 5.67% | UACC-62 melanoma -65.5% | LOX IMVI melanoma -78.9%
inactive: HCT-15 colon 13.7% | HT29 colon 14.8% | SNB-19 CNS 13.8% | SK-MEL-28 melanoma 18.3%
